# Source: PubChem BioAssay (NCATS)
# Inconclusive results are not listed. Calls of active or inactive are those of the source. Calls follow the shape of the dose curve; as a rule, active = well fitted inhibition curve with a large enough effect; inconclusive = small, poorly fitted or top-dose-only effect; inactive = no such curve, though single readings can be large or run the other way.
# Test system: Zika virus NS2B-NS3 protease (unlinked complex)
# Assay: Primary screen GU Rhodamine qHTS for Zika virus inhibitors: Unlinked NS2B-NS3 protease assay (AID 1347159); also: nearly all actives have a fitted effect of over 60% in size; also: potency is read from the fitted curve at half-maximal effect
# Conditions: Recombinant ZIKV NS2B-NS3 protease, Rhodamine110 substrate fluorescence; series mostly up to 107 µM; activity change, negative = inhibition: at the top concentration
# Summary of the method: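 A qHTS format was used, with compound concentrations ranging up to 114 microM. Each compound was preincubated with 25 nM NS2B-NS3 protease, and the substrate was then added at 1.5 microM. Curves were fitted with a 4-parameter Hill model.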
# % is scaled to controls: 0 for no effect and ±100 for the full control effect.
SMILES,"activity change, negative = inhibition",Potency
COC(=O)C1=COC(OC2OC(CO)C(O)C(O)C2O)C2C(COC(=O)/C=C/c3ccc(O)cc3)C(O)C(O)C12 (configuration not stated),-26.9% [at 57.1 µM] (inactive),
O=C(O)CC1CCC(c2ccc(NC(=O)c3nnc(Nc4ccc(F)c(F)c4)o3)cc2)CC1 (configuration not stated),,14.1 µM (active)
C=C1CC2C3(C)C(O)CC(=O)C(C)(C)C3C(O)C(OC(C)=O)C2(C)C2C(=O)OC(C)(C(=O)OC)C(=O)C12C (configuration not stated),58.4% [at 57.1 µM] (inactive),

# Test system: Zika virus NS2B-NS3 protease (linked construct)
# Assay: Primary screen NINDS Rhodamine qHTS for Zika virus inhibitors (AID 1347160); also: nearly all actives have a fitted effect of over 55% in size
# Conditions: purified NS2B-NS3 protease, Rhodamine110 substrate fluorescence; series mostly up to 33.1 µM; activity change, negative = inhibition: at the top concentration
# Summary of the method: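 Kinetic fluorescence (Ex 480 nm, Em 540 nm) over 15 min with 1.5 microM Rhodamine110 peptide and 25 nM linked protease.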
SMILES,"activity change, negative = inhibition",outcome
COc1cc(/C=C/C(=O)O[C@H]2[C@@H]3C=CO[C@@H](O[C@@H]4O[C@H](CO)[C@@H](O)[C@H](O)[C@H]4O)[C@@H]3[C@@]3(CO)O[C@@H]23)ccc1O,-2.36% (inactive),
Nc1ncnc2c1ncn2[C@H]1O[C@@H](C(=O)N2CCN(CC(=O)Nc3cccc4c3CNC4=O)CC2)[C@H](O)[C@@H]1O,13.3% [at 57.1 µM] (inactive),
CC1(C)C[C@H](O)C[C@@]2(C)[C@H]1[C@H](O)C=C1COC(=O)[C@@]12O,36.6% [at 57.1 µM] (inactive),
COc1ccc(-c2ccn(CC[C@](C)(C(=O)NO)S(C)(=O)=O)c(=O)c2)c(F)c1,3.67% [at 57.1 µM] (inactive),
C[C@@H]1O[C@@H](O[C@H]2[C@H](OC(=O)[C@]34CCC(C)(C)C[C@H]3C3=CCC5[C@@]6(C)C[C@@H](O)[C@@H](O[C@@H]7O[C@H](CO)[C@@H](O)[C@H](O)[C@H]7O)[C@@](C)(CO)C6[C@H](O)C[C@@]5(C)[C@]3(C)CC4)OC[C@H](O)[C@@H]2O)[C@H](O)[C@H](O[C@@H]2OC[C@](O)(CO)[C@H]2O)[C@H]1O[C@@H]1OC[C@@H](O)[C@H](O[C@H]2O[C@H](C)[C@@H](O)[C@H](O)[C@@H]2O)[C@H]1O (some centres not stated),20% [at 10.7 µM] (inactive),
O=C(O)CCc1c(C(=O)O)[nH]c2cc(Cl)cc(Cl)c12,3.08% (inactive),
CC(=O)N[C@H](Cc1c[nH]c2ccccc12)C(=O)OCc1cc(C(F)(F)F)cc(C(F)(F)F)c1,18.2% [at 57.1 µM] (inactive),
C=C1C2(C)CC3C4(C)C=CC(=O)OC(C)(C)C4CCC3(C)C1(C(=O)OC)C(=O)C(C)(O)C2=O (configuration not stated),8.45% (inactive),
C=C[C@H]1[C@H](O[C@@H]2O[C@H](CO)[C@@H](O)[C@H](O)[C@H]2O)OC=C2C(=O)N3Cc4c([nH]c5ccccc5c4=O)[C@@H]3C[C@H]21,,inactive [at 33.1 µM]
COC(=O)C1=COC(O[C@@H]2O[C@H](CO)[C@@H](O)[C@H](O)[C@H]2O)/C(=C\COC(=O)/C=C/c2ccccc2)C1CC(=O)OCCc1ccc(O)cc1 (some centres not stated),15.8% [at 15.1 µM] (inactive),
C=C1C[C@H](O)[C@@H](O)[C@@]2(C)C1[C@@H](O)[C@H]1OC(=O)C3[C@@H](C)[C@@H](O)[C@H](O)C2[C@]31C (some centres not stated),,inactive [at 33.1 µM]
CC1(C)C[C@@H]2[C@H](C1)[C@@]1(C)C[C@]13C(O)OC[C@]3(O)[C@H]2O (some centres not stated),23.7% [at 57.1 µM] (inactive),
CCN1CCN(C(=O)N[C@@H](C(=O)N[C@@H]2C(=O)N3[C@@H]2SC(C)(C)[C@@H]3C(=O)O)c2ccccc2)C(=O)C1=O,,inactive
CC(=O)OC12CC(C)C(O)C1/C=C(/COC1OC(CO)C(O)C(O)C1O)CCC1C(/C=C(\C)C2=O)C1(C)C (configuration not stated),-14.6% (inactive),
C/C=C(\C)C(=O)O[C@H]1C=CC(=O)O[C@H]1/C=C/[C@H](O)[C@@H](C)O,2.86% [at 57.1 µM] (inactive),
O=C(O)c1ccc(NC(=O)[C@H](CC2CCCC2)n2cnc(C(F)(F)F)c2)nc1,-8.83% [at 57.1 µM] (inactive),
C=C1CCc2occ(C)c2[C@H]2[C@H]1[C@@]13O[C@@]1(C[C@@H](C)[C@H]3OC(C)=O)[C@H]1O[C@@]21C,12.9% (inactive),
O=C(Nc1ccn(Cc2c(F)cccc2C(F)(F)F)n1)c1c(F)cccc1F,21.2% [at 15.1 µM] (inactive),
C/C=C(\C)C(=O)OC[C@H]1O[C@H](O[C@H]2O[C@H](CO)[C@@H](O)[C@H](O)[C@H]2O[C@@H]2O[C@H](CO)[C@@H](O)[C@H](O)[C@H]2O)[C@H](O[C@@H]2O[C@H](CO)[C@@H](O)[C@H](O)[C@H]2O)[C@@H](O)[C@@H]1O,21.1% [at 15.1 µM] (inactive),
CCCCCOC(=O)Nc1nc(=O)n(C2O[C@H](C)[C@@H](O)[C@H]2O)cc1F (some centres not stated),9.35% [at 57.1 µM] (inactive),
CC/C=C/C(O)C(O)C1=C(C)C(=O)C2(O1)C(=O)NC(OC)(C(=O)c1ccccc1)C2O (configuration not stated),-0.101% (inactive),
COc1ccc2c(c1)N1C(=O)C[C@@]34C=CC[N@+]5([O-])CC[C@H]2[C@H](CC3)[C@@]145,-4.2% (inactive),
COC(=O)C1=CO[C@@H](O[C@@H]2O[C@H](CO)[C@@H](O)[C@H](O)[C@H]2O)/C(=C\CO)[C@@H]1CC(=O)OCCc1ccc(O)cc1,18.7% (inactive),
N#Cc1cccc(-c2nc(-c3cccnc3)no2)c1,,inactive [at 33.1 µM]
